# HepG2 viability = qHTS for Inhibitors of TGF-b: Cytotox Counterscreen | HepG2 CAGA-GFP viability, ATP luminescence, 18 h | Potency, µM (doses to about 46.1 µM), for inactives: top-dose activity change, negative = cytotoxicity, actives largely listed as cytotoxic | 410,000 tested, 0.76% active
#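 HepG2 CAGA-GFP cells (1000/well, DMEM with 1% FBS) received compound, then TGF-beta at 500 pg/mL final, and were incubated 18 hours at 37 degrees C. Viability was read by CellTiter-Glo luminescence. Media-only wells were set as complete cell-killing and DMSO as no toxicity.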
# Nrf2 block = Nrf2 qHTS screen for inhibitors; 360,000 tested, 2.1% active; A549 ARE-Fluc reporter, luciferase luminescence, 18-24 h; Potency, µM (highest dose often 46 µM), inactives show at the top dose activity change, negative = inhibition, usual class: inhibitors; note: % is set by controls: 0 for no effect and ±100 for the full control effect; nearly all actives have a fitted effect of over 60% in size
#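 Quantitative HTS in A549 cells stably bearing an antioxidant response element-firefly luciferase construct. Inhibition of Nrf2-driven transcription was scored by luminescence after 18-24 h of compound exposure at 37 °C.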
# TGFb SMAD3 inh = qHTS for Inhibitors of TGF-b; HepG2 CAGA-GFP TGF-b/SMAD3 reporter, GFP fluorescence, 18 h; TGF-beta stimulated, 500 pg/mL final; Potency, µM (top dose mostly 46.1 µM), for inactives: at the highest dose activity, negative = inhibition, actives largely listed as inhibitors; 410,000 tested, 1.2% active; AID 588855, 2011; note: % is set by controls: 0 for no effect and ±100 for the full control effect; nearly all actives have a fitted effect of over 65% in size
#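 HEPG2 CAGA-GFP, 1000 cells/well; 2 h settle, 37 C; cpd via pin tool; TGF-b 500 pg/mL final; 18 h, 37 C; GFP imaging ex488/em500-530; %Activity normalised to -TGF-b and +DMSO controls; CRC fit, curve class.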
# ATXN2 expr inh = Primary qHTS for Inhibitors of ATXN expression; Potency, µM (top dose mostly 57 µM), without a hit: at the highest dose activity change, negative = inhibition, most hits filed as inhibitors; HEK-293 ATXN2-luciferase reporter, luminescence, 24 h; 360,000 tested, 0.72% active; AID 1745845, 2022; note: % is set by controls: 0 for no effect and ±100 for the full control effect; nearly all actives have a fitted effect of over 55% in size
#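 qHTS (up to 57 uM final) was run with 24 h compound exposure of reporter cells at 37 °C. Each well was multiplexed: SteadyGlo luminescence measured ATXN2-luciferase expression after a fluorogenic Gly-Phe-AFC viability readout (25 uM final).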
# A549 tox = Nrf2 qHTS screen for inhibitors: counterscreen for cytotoxicity; A549 ARE-Fluc cells, CellTiter-Fluor viability, 18-24 h; Potency, µM (doses to about 46 µM), without a hit: at the highest dose activity change, negative = cytotoxicity, hits mostly inhibitors; 390,000 tested, 0.16% active; AID 504648, 2011; note: % is set by controls: 0 for no effect and ±100 for the full control effect
#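 Cytotoxicity counterscreen: CellTiter-Fluor fluorescence was measured in A549 ARE_Fluc cells after 18-24 h of compound exposure in a concentration series. The subsequent BugLite luminescent read reports ARE-luciferase activity.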
# S2 tox = Viability Counterscreen for Primary qHTS for Inhibitors of ATXN expression; S2 cells (HEK-293 line with an ATXN2-luciferase reporter) viability, CellTiter-Fluor protease fluorescence, 24 h; 400,000 tested, 0.49% active; Potency, µM (top dose mostly 56.7 µM), hits mostly cytotoxic; note: nearly all actives have a fitted effect of over 40% in size
# Starred values were filed as active, the others as inactive; i = inactive; u = inconclusive; x = no result given; [ ] = remark or other dose. An excerpt weighted towards active compounds, which were near 3.8% of everything screened. Calls come from the whole dose curve; as a rule, active = well fitted curve in the direction sought with a large enough effect; inconclusive = small, poorly fitted or top-dose-only effect, or another doubt; inactive = no such curve, though single readings can be large; an effect the other way counts as inactive or inconclusive. Potency is the fitted concentration of half-maximal effect.
SMILES,HepG2 viability,Nrf2 block,TGFb SMAD3 inh,ATXN2 expr inh,A549 tox,S2 tox
CC(C)CNc1nc(NC(C)(C)C)nc(Oc2ccc(=O)n(-c3ccccc3)n2)n1,-26%,u,u,x,-3%,x
CCc1ccc(NC(=O)c2ccc(F)c(S(=O)(=O)N(C)C3CCCCC3)c2)cc1,1%,x,-9%,x,u,x
COc1ccc(C)cc1N(C)C(=O)c1sc2nc3n(c(=O)c2c1C)CCCCC3,26%,-17%,18%,x,21%,x
COc1cccc2sc(N(CCN(C)C)C(=O)/C=C/c3cccs3)nc12,-112%,-7%,u,x,-5%,u
Cc1ccc(C(=O)Nc2cnc3ccccc3c2)cc1,-29%,u,-30%,2.2µM*,-9%,i
COc1ccc(-c2noc(CCCC(=O)NC3CCCC3)n2)cc1,-4%,12µM*,-6%,u,u,i
O=C(Nc1ccccc1)c1cc(S(=O)(=O)NCc2ccncc2)ccc1Cl,-6%,18µM*,-12%,-14%,-4%,u
Cc1cccc(NC(=O)c2cc(-c3cccnc3)nc3c(C)cccc23)n1,-39%,u,u,-29%,u,u
Cc1ccc(NC2=CC(=O)C(=O)c3ccccc32)cc1,5µM*,-124%,2.8µM*,-28%,u,u
COc1cc(C#Cc2c(-c3cncn3C)n(C)c3ccc(-c4ccc(OC)nc4)cc23)cc(OC)c1,-30%,-20%,u,28µM*,14%,u
Fc1ccc(F)c(Nc2c3c(nc4ccc(Cl)cc24)CCC3)c1,18µM*,16%,u,u,-2%,u
O=[N+]([O-])c1cc(Cl)cc(/C=N\Nc2ccccn2)c1O,-44%,u,u,7.1µM*,u,u
N#C/C(=N\Nc1ccc(Cl)cc1)C(=O)c1ccccc1,-36%,15µM*,u,u,16µM*,u
COc1ccccc1CCc1nc2ccccc2n1C1CCN(C(=O)c2cc(C)nn2C)CC1,x,x,x,x,x,i
COc1ccccc1C(=O)N(Cc1cc2cccc(C)c2nc1N1CCC(O)CC1)C1CC1,x,x,x,x,x,i
COc1cc(NC(=O)c2cccc([N+](=O)[O-])c2)ccc1NC(=O)c1ccco1,5%,12%,0%,-31%[11.3 µM],-2%,i
CC(C)(C)CC(C)(C)N=C1Nc2cc(Cl)c(Cl)cc2NC12C[C@H]1CCC(=O)N3CC[C@@H](C2)[C@@H]13 (stereo partly specified),13µM*,u,11µM*,u,u,x
N#Cc1ccc(C(=O)OCC(=O)Nc2cccnc2Cl)cc1,-8%,2%,-18%,x,-5%,x
CC(=O)N1CCN(Cc2nc3cc(NC(=O)c4ccc(Cl)cc4)ccc3n2C)CC1,-25%,10µM*,u,-2%,-15%[1.84 µM],i
CC(C)Cn1cc(NC(=O)Nc2cccc(C(F)(F)F)c2)c2ccccc2c1=O,-32%,23µM*,u,-19%,-20%,i
Cc1ccc(NC(=O)CC(=O)c2ccc([N+](=O)[O-])cc2)cc1S(=O)(=O)Nc1cccc(Cl)c1,-50%,16µM*,u,u,u,u
O=C(NCc1cccnc1)/C(=C/c1ccc(-c2cccc(C(F)(F)F)c2)o1)NC(=O)c1ccccc1,-11%,u,u,-10%,8%,i
Cc1nc2ccc(NS(=O)(=O)c3ccc(Br)cc3)cc2s1,-13%,15µM*,-26%,x,0%,i
CC1=C(C(=O)Nc2ccccc2)C(c2ccccc2Cl)n2ncc(C(=O)Nc3cccc(C)c3)c2N1 (stereo unspecified),-3%,-7%,-47%,x,-1%,x
